Assay results reported in PMC4336329 (PLoS ONE, 2015).
Among all 310,000 compounds or so, about 14,000 (4.5%) showed an effect of 50% or more. Effects have a minus sign here. Only a selection was taken, and strong results are over-represented in it overall.

biological target: human ether-à-go-go-related gene (hERG) potassium channel (human, UniProt Q12809); assay: primary screen, population patch clamp on CHO cells stably expressing hERG; higher = less effect of the substance
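Note: peak tail current of the secondary pulse compared with the same well before compound.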

human ether-à-go-go-related gene (hERG) potassium channel, sequence (Q12809 whole entry, looked up): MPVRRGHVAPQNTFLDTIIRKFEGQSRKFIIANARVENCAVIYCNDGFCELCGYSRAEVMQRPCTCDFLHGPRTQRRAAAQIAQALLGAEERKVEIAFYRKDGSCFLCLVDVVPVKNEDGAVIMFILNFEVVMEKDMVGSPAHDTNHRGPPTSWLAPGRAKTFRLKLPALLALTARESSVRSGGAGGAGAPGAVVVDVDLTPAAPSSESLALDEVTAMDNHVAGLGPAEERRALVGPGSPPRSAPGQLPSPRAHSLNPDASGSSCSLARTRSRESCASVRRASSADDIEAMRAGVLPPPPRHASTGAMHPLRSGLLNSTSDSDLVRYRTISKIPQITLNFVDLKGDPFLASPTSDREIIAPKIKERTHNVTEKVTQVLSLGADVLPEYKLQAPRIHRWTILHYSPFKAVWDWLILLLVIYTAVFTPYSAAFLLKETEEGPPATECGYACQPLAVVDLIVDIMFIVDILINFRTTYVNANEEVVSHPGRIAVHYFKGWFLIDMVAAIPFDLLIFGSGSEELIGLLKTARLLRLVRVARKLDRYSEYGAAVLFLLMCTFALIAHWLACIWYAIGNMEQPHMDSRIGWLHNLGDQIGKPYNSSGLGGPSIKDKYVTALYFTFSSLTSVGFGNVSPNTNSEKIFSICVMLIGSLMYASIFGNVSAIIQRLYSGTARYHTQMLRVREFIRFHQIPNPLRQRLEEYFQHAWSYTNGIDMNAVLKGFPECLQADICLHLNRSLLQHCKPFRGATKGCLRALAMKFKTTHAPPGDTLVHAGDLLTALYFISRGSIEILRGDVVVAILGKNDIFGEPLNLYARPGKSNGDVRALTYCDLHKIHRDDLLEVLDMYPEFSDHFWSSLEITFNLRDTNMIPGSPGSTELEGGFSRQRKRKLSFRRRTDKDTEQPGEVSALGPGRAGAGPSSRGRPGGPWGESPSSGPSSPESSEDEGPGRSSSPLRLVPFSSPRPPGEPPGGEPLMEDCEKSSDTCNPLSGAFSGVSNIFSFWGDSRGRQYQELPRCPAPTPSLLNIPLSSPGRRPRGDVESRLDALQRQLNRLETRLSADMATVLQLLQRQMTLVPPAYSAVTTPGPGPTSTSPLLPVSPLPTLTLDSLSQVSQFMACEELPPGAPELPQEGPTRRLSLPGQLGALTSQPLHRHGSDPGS

SMILES	hERG current change (%, negative = inhibition) at 10uM [%]
CN(C)CCNc1oc(-c2ccccc2Cl)nc1S(=O)(=O)c1ccccc1	-35.7
Cc1ccc(S(=O)(=O)NC(C)(C)CN2CCCCC2)cc1	3.77
CCCNC(=O)OC[C@H]1O[C@H](CCO/N=C/[C@@H](OC)[C@H](C)/C=C/CC(=O)OC)C=C[C@@H]1Oc1ccc(OC)cc1	-11.1
O=C(c1ccccn1)N1N=C2/C(=C/c3ccc(F)cc3)CCCC2C1c1ccc(F)cc1 (stereo not shown)	-54.3
c1ccc(-c2cn(C[C@H]3CC[C@@H]([C@@H]4CC[C@H](Cn5cc(-c6ccccc6)nn5)O4)O3)nn2)cc1	-23.8
C=CCNC(=S)NNC(=O)c1ccc(OCCCC)cc1	10.2
O=C(c1ccc(COc2ccccc2Cl)o1)N1CCN(c2ccccc2)CC1	-24.1
Cc1ccc(NC(=S)N(CCCN2CCN(C)CC2)Cc2cccs2)cc1C	-57
COc1cc(N)c(Cl)cc1C(=O)OCC(=O)c1ccc2c(c1)NC(=O)CO2	1.68
CCOc1ccc(NC(=O)CN(C)C(=O)c2ccccc2Cc2ccccc2)cc1OCC	-14
C/C(=N\Nc1ccc([N+](=O)[O-])cc1)c1ccc(O)cc1	-1.55
Cc1ccc(-c2cc(C(F)(F)F)n3ncc(C(=O)N4CCCCC4c4cccnc4)c3n2)cc1 (stereo not shown)	4.63
CCOC(=O)c1ccoc1CSCc1ccc(C(=O)OC)o1	5.24
CCn1c2ccccc2c2nnc(SCc3ccccc3)nc21	-3.61
O=C(CSc1nc2ccc([N+](=O)[O-])cc2s1)NCC1CCCO1 (stereo not shown)	-54.4
CC(=O)c1c(C)n(C)c2ccc(OC(=O)c3ccc([N+](=O)[O-])cc3)cc12	17.2
CC(C)(C)c1ccc(NC(=O)CNC2CCCc3ccccc32)cc1.Cl (stereo not shown)	2.24
Cc1cccc(C)c1NC(=O)C1CCCN1S(=O)(=O)c1ccc(-c2ccc(=O)[nH]n2)s1 (stereo not shown)	-68.2
COc1ccc(CSc2ncn[nH]2)cc1[N+](=O)[O-]	2.83
CCCCCCCNC(=O)C1(CC2CC(c3ccc(Cl)cc3)=NO2)CCN(C(=O)OC(C)(C)C)CC1 (stereo not shown)	21.1
Cc1ccccc1NC(=O)NC1CCS(=O)(=O)C1 (stereo not shown)	16.6
O=[N+]([O-])c1ccc(-c2nn(-c3ccccc3)cc2/C=N/n2c(-c3ccncc3)n[nH]c2=S)cc1	19.4
COCCCNC(=O)c1sc2ncnc(N3CCc4ccccc4C3)c2c1C	-23.9

SMILES	hERG current change (%, negative = inhibition) at 10uM [%]
COc1ccccc1CNS(=O)(=O)c1ccc2c(c1)NC(=O)CS2	-1.59
CCCc1[nH]n(-c2ccc([N+](=O)[O-])cc2)c(=O)c1C(C)=NCc1ccncc1	-52.4
CCOc1nc(Nc2ccc([N+](=O)[O-])cc2)nc(NC(C)(C)C)n1	12.2
Cc1ccc(C)c(Nc2cc(C)nc3ccccc23)c1	-49.5
CC(NC(=O)COC(=O)/C=C/c1cccc(C(F)(F)F)c1)c1ccccc1 (stereo not shown)	15.2
CCCCOc1ccc(C(=O)NCC(=O)N2CCN(C(=O)c3ccco3)CC2)cc1	-57.4
CCOC(=O)C1CCCN(Cc2ccccc2C)C1 (stereo not shown)	-15.1
CCOC(=O)CN1CCC(c2cc(-c3ccc(Cl)cc3)n[nH]2)CC1	-12.5
CCN1CCN(c2cc(C)c3cc(NC(=O)c4cnccn4)ccc3n2)CC1	-16.2
CS(=O)(=O)N(CC(=O)N1CCN(Cc2ccccc2)CC1)c1cccc([N+](=O)[O-])c1	-75.5
Cn1c(CSCc2ccc(F)cc2)nnc1SCC(=O)N1CCN(c2ccccc2)CC1	-70.7
O=C(CN1CCCC1)Nc1c(C(=O)C2CC2)oc2ccccc12	-9.92
Cc1nn(Cc2cccc(C(=O)N3N=C(C(F)F)CC3(O)C(F)F)c2)c(C)c1[N+](=O)[O-] (stereo not shown)	-19.6
Cc1cccc(NC(=O)N2CCC(C(=O)c3ccc(F)cc3)CC2)c1	-40.6
CSc1nnc2c3ccccc3n(CCc3ccccc3)c2n1	-12.1
COc1cc(OC)c(OC)cc1CN1CCCC(C(=O)c2sccc2C)C1 (stereo not shown)	-63.4
CCOC(=O)c1cc2occc2n1CC(=O)N1CCOCC1	6.95
CCOC(=O)c1nc2ccccc2c(C)c1C.Cl	-5.73
CN(C)CCCN(C(=O)c1ccc(S(=O)(=O)N2CCCCCC2)cc1)c1nc2c(F)cccc2s1.Cl	-66.2
COc1ccc(N(CC(=O)NCC2CCCO2)S(=O)(=O)c2ccc(C)cc2)cc1OC (stereo not shown)	-3.96
Cc1cc(C(F)(F)F)nc(CCNCc2c(C(=O)N3CCCC3)nc3ccccn23)n1	-14.4
Oc1c(C(Nc2cccc(C(F)(F)F)c2)c2ccncc2)ccc2cccnc12 (stereo not shown)	12.3
O=C(CCCc1nc2ccccc2s1)N1CCN(S(=O)(=O)c2cccs2)CC1	-11.9
